PubChem BioAssay AID1066 (SRMLSC, 2008)
The campaign covered roughly 190,000 compounds. About 790 (0.42%) were called active.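 The calls were made as follows: active = inhibition above a set limit, the median over all tested compounds plus 3 SD (cut at about 9.5% in these data); inconclusive = no clear call, values can overlap the other calls; inactive = the rest.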 The sample as a whole holds a higher share of actives than the screen did.

What follows are molecules tested on HMG-CoA reductase (Enterococcus faecalis, mvaE) (assay: inhibitors of E. faecalis class II HMGR, primary screen, biochemical, Enterococcus faecalis (AID 1066;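 also: enzyme runs in reverse so mevalonate oxidation gives rising NADPH absorbance; 0% = complete reaction with DMSO and 100% = background rate lacking mevalonate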)). Conditions: purified E. faecalis HMGR, NADPH absorbance 340 nm kinetic; at 10 µM; active compounds read high.

Compound	inhibition
CC(OC(=O)CCc1nc(=O)c2ccccc2n1C)C(=O)NCc1ccc2c(c1)OCO2 (stereo unspecified)	2.38% (inactive)
COc1ccc(CCCc2nnc(SCc3nc4ccccc4c(=O)[nH]3)n2C)cc1	4.13% (inactive)
Cc1cc(C(=O)N/N=C/c2ccc(O)c([N+](=O)[O-])c2)c(C)n1-c1ccc(F)cc1	11.2% (active)
O=C(Nc1cccnc1)c1ccc(Cl)cc1[N+](=O)[O-]	-3.45% (inactive)
CSc1ccccc1NC(=O)CN(C)CC(=O)Nc1cccc(Br)c1	3.22% (inactive)
Cc1onc(C(=O)NN)c1C(=O)N1CCN(C(c2ccccc2)c2ccccc2)CC1	-0.47% (inactive)
CCCn1c(=S)[nH]c2ccc(C(F)(F)F)cc21	-3.38% (inactive)
CCOc1ccc(N2C(=O)/C(=C/c3ccc(C)o3)N(C)C2=S)cc1	-5.07% (inactive)
COC(=O)C(=Nc1ccccc1)/C(C(=O)C(=O)N(C)c1ccccc1)=C(\O)c1ccc(Cl)cc1	12.8% (active)
CN(C)S(=O)(=O)c1ccc(NC(=O)N2CCOCC2)cc1	15.2% (active)
CC(C)(C)N(CC#CCC(O)(c1ccccc1)C1CCCC1)CCO (stereo unspecified)	-1.31% (inactive)
CCOC(=O)Cc1csc(NC(=O)Nc2ccccc2)n1	12.1% (active)
FC(F)Oc1ccccc1NC(=S)Nc1cccc(Cl)c1Cl	-10.5% (inactive)
Cc1[nH][nH]c(=O)c1C(c1ccc(-c2ccc(Cl)cc2)o1)c1c(C)[nH][nH]c1=O	11.6% (active)
Cc1cccc(C(=O)NCCCN2CCCC2=O)c1	-2.71% (inactive)
O=C(COC(=O)c1cc(=O)[nH]c2ccccc12)Nc1nc(-c2cccc(Br)c2)cs1	-0.22% (inactive)
CN(C)/C=C(/C(=O)c1ccc(Cl)cc1)S(=O)(=O)c1ccccc1	-1.53% (inactive)
NS(=O)(=O)c1ccc(N2C(=O)C3C4CC(C(Br)C4Br)C3C2=O)cc1 (stereo unspecified)	81.6% (active)
CN1C(=O)/C(=C/c2ccc(C(=O)NC3CCCC3)cc2)Oc2ccccc21	-13.4% (inactive)
Cc1nc2sc3c(c2c(=O)n1NC(=O)CCl)CCCC3	-4.51% (inactive)
Fc1ccccc1Cn1cnc(NC(=S)NCCc2ccccc2)n1	15.6% (active)

Compound	inhibition
CCCC(=O)Nc1cccc(NC(=S)NC(=O)C(C)Oc2ccc(Cl)cc2Cl)c1 (stereo unspecified)	-6.26% (inactive)
CSCCC(Nc1ccc(S(=O)(=O)N2CCOCC2)cc1[N+](=O)[O-])C(=O)OCC(=O)N(C(C)C)C(C)C (stereo unspecified)	-4.18% (inactive)
CC(NC(=O)CSc1nc2c(cc1C#N)CN(C)CC2)c1ccccc1 (stereo unspecified)	-4.51% (inactive)
CN(CC(=O)Nc1ccccc1F)CC(=O)Nc1ccccc1Br	9.9% (active)
CCN(C(=O)CSc1nnc2ccccn12)C1CCS(=O)(=O)C1 (stereo unspecified)	-6.19% (inactive)
Cc1cc(C)c[n+](-c2nc3ccccc3nc2[N-]S(=O)(=O)c2cccs2)c1	-2.15% (inactive)
CCc1cc(CNC(=O)CC2C(=O)NCCN2CC2CCCCC2)on1 (stereo unspecified)	1.73% (inactive)
CCOC(=O)c1sc(NC(=O)COc2ncnc3ccccc23)c(C(=O)OCC)c1C	3.4% (inactive)
Cc1nn(CC(=O)Nc2ccc3c(c2)OCO3)c(C)c1[N+](=O)[O-]	-8.05% (inactive)
O=C(COC(=O)c1cccc(Br)c1)Nc1cccc2c1C(=O)c1ccccc1C2=O	-0.48% (inactive)
C/C(CC(=O)Nc1cccc(F)c1)=N\NC(=O)C(=O)NC1CCCCC1	-2.25% (inactive)
COC(=O)c1c(NC(C)=O)sc(C(=O)Nc2ccccc2OC)c1C	-2.99% (inactive)
CCOc1ccc(Nc2nc(Cc3nnc(SCC(=O)c4ccc(C)cc4)o3)cs2)cc1	-4.07% (inactive)
COC(=O)c1ccc(-n2cnc3ccccc32)nc1	-2.82% (inactive)
COc1cc(NS(=O)(=O)c2ccc(NC(=O)CN3C(=O)c4ccccc4C3=O)cc2)ncn1	-9.27% (inactive)
CCOC(=O)Cc1csc(NC(=O)C(C)(C)C)n1	5.04% (inactive)
O=C(COC(=O)c1ccco1)NCc1ccc(Cl)cc1	-3.08% (inactive)
S=C(NCCc1ccccc1)NCc1ccccc1Cl	1.49% (inactive)
CC1CC(=S)Nc2ccccc2N1Cc1ccccc1 (stereo unspecified)	-4.09% (inactive)
O=C(c1ccccc1Cl)N(Cc1ccccc1F)N1C(=O)CCCC1=O	-5.67% (inactive)
CSc1ccc(CNCCN2CCOCC2)cc1	-2.23% (inactive)

Compound	inhibition
COc1cccc(C2SCC(=O)N2c2cccc(C)c2)c1OC (stereo unspecified)	-2.05% (inactive)
O=C(O)C1CCCN1S(=O)(=O)c1ccc2c(c1)CCC2 (stereo unspecified)	0.94% (inactive)
Cc1ccc(N2C(=O)C3CC3C2=O)cc1 (stereo unspecified)	-5.05% (inactive)
N#CC(=C1CCCC1)c1nc(-c2ccc(Cl)cc2)cs1	25.7% (active)
CC(=O)N1CCN(S(=O)(=O)c2ccc(C)c([N+](=O)[O-])c2)C1C(C)C (stereo unspecified)	15.5% (active)
COc1cc(/C=N/NC(=O)c2cc(C)n(-c3ccc(F)cc3)c2C)cc(OC)c1O	3.01% (inactive)
O=C(O)/C=C/c1ccc(S(=O)(=O)N2CCCCCC2)cc1	-1.58% (inactive)
O=C(Nn1cnc2ccccc2c1=O)c1ccc([N+](=O)[O-])cc1Cl	-1.28% (inactive)
COc1ccccc1CC(NC(C)=O)C(=O)NC1CCN(C(=O)Nc2ccccc2Cl)CC1 (stereo unspecified)	-1.31% (inactive)
CC1=NN(C(=O)c2ccc(Br)cc2)C(O)(c2ccccc2)C1 (stereo unspecified)	3.11% (inactive)
Cc1ccc(C(=O)NCC(=O)O)s1	-1% (inactive)
O=C(COc1cccc(F)c1)Oc1ccc(C(=O)c2ccccc2)cc1	11.7% (active)
CCOc1ccc(NC(=O)N2CCN(CC)CC2)cc1	-2.53% (inactive)
Cc1cc(C)c2nc(-c3cccnc3)cc(C(=O)Nc3ccc(S(=O)(=O)Nc4onc(C)c4C)cc3)c2c1	-2.12% (inactive)
O=C(CCc1ccccc1)Nc1ccc(NC(=O)C2CCCCC2)nc1	-5.74% (inactive)
CCOc1ccccc1N1CCN(C(=S)Nc2ccc(S(N)(=O)=O)cc2)CC1	-3.56% (inactive)
CCOc1ccc(-c2ccc(SCC(=O)N3CCOCC3)nn2)cc1	-2.28% (inactive)
COCCN(C(=O)C(C)C)c1nnc(-c2ccc(C(C)(C)C)cc2)s1	-2.5% (inactive)
COC(=O)C1=C(C)N(c2ccc(C)cc2)/C(=C/c2ccc(O)cc2)C1=O	1.84% (inactive)
